Screens as filed in PubChem BioAssay.
Sfp PPTase inh = qHTS Assay for Inhibitors of Bacillus subtilis Sfp phosphopantetheinyl transferase (PPTase); Potency, µM, actives largely listed as inhibitors; AID 1490, 2009; Biochemical Sfp PPTase activity, qHTS; actives 3.5% (n = 310,000);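 further: the enzyme is Sfp with the accession as filed and its product quenches rhodamine fluorescence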
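Sfp 15 nM + cpd, 15 min RT; start w/ rhodamine-CoA 5 uM, BHQ-2-YbbR 12.5 uM (final); 50 mM Hepes pH 7.6, 10 mM MgCl2, 0.01% NP-40, 0.01% BSA; read 525/598 nm at 0 and 30 min.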
G9a block = qHTS Assay for Inhibitors of Histone Lysine Methyltransferase G9a; Histone-lysine N-methyltransferase EHMT2 (Homo sapiens), Q96KQ7; G9a H3K9 monomethylation, AlphaScreen, 2 h; Potency, µM (top dose mostly 102 µM), actives largely listed as inhibitors; actives 8.8% (n = 350,000); further: nearly all actives have a fitted effect of over 75% in size
Target sequence (Q96KQ7 913-1193 limits assumed): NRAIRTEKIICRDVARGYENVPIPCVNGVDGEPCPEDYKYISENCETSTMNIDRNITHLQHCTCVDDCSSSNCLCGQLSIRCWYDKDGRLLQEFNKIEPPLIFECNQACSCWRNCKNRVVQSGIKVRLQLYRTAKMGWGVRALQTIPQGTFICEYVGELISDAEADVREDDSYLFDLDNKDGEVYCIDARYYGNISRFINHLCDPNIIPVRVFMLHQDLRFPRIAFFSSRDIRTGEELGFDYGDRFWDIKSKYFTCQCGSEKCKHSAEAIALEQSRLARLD
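Using a bead-based AlphaScreen, monomethylated H3K9 product from 2 h room-temperature reactions (G9a 20 nM, peptide 500 nM, SAM 20 uM) was detected with 0.5 ug/mL rabbit anti-H3K9me1 antibody.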
Coupling enz = qHTS Assay for Inhibitors of Fructose-1,6-bisphosphate Aldolase from Giardia Lamblia: Coupling assay counterscreen; coupling enzyme system counterscreen, AmpLite Red fluorescence; actives 0.67% (n = 290,000); AID 2472, 2010; activity change, negative = inhibition, % at 58.2 µM, hits read low; in the data active means activity change below about -30%
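Compounds tested against the coupling enzymes alone at 57.5 uM final; readout was AmpLite Red fluorescence (525/598 nm) after 20 min at RT.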
Tau FP inhib = qHTS for Inhibitors of Tau Fibril Formation, Fluorescence Polarization. Microtubule-associated protein tau (Homo sapiens), P10636. K18 P301L tau heparin fibrillization, Alexa594 FP, 6 h. Potency, µM (doses to about 57.7 µM), actives largely listed as inhibitors. actives 0.39% (n = 280,000); further: nearly all actives have a fitted effect of over 55% in size
Target sequence (P10636 561-689 P618L limits assumed): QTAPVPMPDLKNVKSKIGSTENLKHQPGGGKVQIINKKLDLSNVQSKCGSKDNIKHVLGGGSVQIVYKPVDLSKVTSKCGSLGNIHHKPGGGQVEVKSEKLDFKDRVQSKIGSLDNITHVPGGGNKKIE
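FP of Alexa 594-tau after heparin (20 uM) induction. Substrate: human K18 P301L, 15 uM unlabeled, 0.24 uM labeled. Buffer 100 mM sodium acetate pH 7. 6 hr, 37 C.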
Tau fibril ThT = qHTS for Inhibitors of Tau Fibril Formation, Thioflavin T Binding; Microtubule-associated protein tau (Homo sapiens), P10636; recombinant tau K18 P301L, heparin-induced fibrillization, ThT fluorescence; Potency, µM (highest dose often 57.4 µM), usual class: inhibitors; actives 2.1% (n = 270,000); AID 1460, 2008; further: nearly all actives have a fitted effect of over 55% in size
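K18 P301L tau (15 uM + 0.24 uM Alexa 594-tagged), heparin 20 uM, NaOAc pH 7, 6 h 37 C; ThT 30 uM, 1 h RT, ex 450/em 510 nm.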
Tau fluor cs = Counterscreen qHTS for Inhibitors of Tau Fibril Formation, Fluorescence Polarization; AID 1463, 2008; Potency, µM (titrated, usually from 57.7 µM); actives 0.93% (n = 280,000); tau K18 P301L (four-repeat tau fragment) Alexa594 fluorescence, heparin fibrillization; further: nearly all actives have a fitted effect of over 55% in size
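Human K18 P301L tau (15 uM unlabeled plus 0.24 uM Alexa 594-labeled, final) in 100 mM sodium acetate pH 7 was mixed with compound and 20 uM heparin and incubated 6 hr at 37 C.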
Of the large screens only hits and unclear results are named; the others gave an inactive call. Only some compounds are listed: those with a hit (about 11% of all), similar ones and a draw of the others. Unless noted, the call rests on the fitted dose curve; in most records, active means well fitted curve in the direction sought with a large enough effect; inconclusive means small, poorly fitted or top-dose-only effect, or another doubt; inactive means no such curve, though single readings can be large; an effect the other way counts as inactive or inconclusive.

Cc1noc(C)c1CSc1nnc(-c2ccccc2)n1N	Sfp PPTase inh 32µM, G9a block 3.2µM
COc1ccc(C(c2nnnn2C2CCCC2)N2CCc3ccccc3C2)cc1OC (stereo unspecified)	none
Cc1ccc(S(=O)(=O)N2CCN(Cc3ccccc3C(F)(F)F)CC2)cc1	Sfp PPTase inh inconclusive, G9a block 32µM
CCOC(=O)c1c(C)[nH]c(C)c1S(=O)(=O)N(C)CC(=O)Nc1ccc(C)cc1C	none (no result: Sfp PPTase inh, Coupling enz)
CC(=O)NC(=S)NNC(=O)COc1ccc(Br)cc1	G9a block 1.78µM, Tau fibril ThT inconclusive
COc1ccc(S(=O)(=O)N2CCCCC2)cc1NC(=O)Cc1sc(C)nc1-c1ccc(F)cc1	none (no result: Sfp PPTase inh, Coupling enz, Tau FP inhib, Tau fibril ThT, Tau fluor cs)
CC1(C)CC(=S)Nc2ccccc2S1	Sfp PPTase inh 28µM, G9a block 7.9µM
CC(C)=N/N=C(\N)SCc1ccccc1	G9a block 7.9µM (no result: Tau fibril ThT)
O=C(N/N=C/c1cccs1)c1cc(-c2ccc(Cl)s2)[nH]n1	G9a block 50µM (no result: Tau FP inhib, Tau fibril ThT, Tau fluor cs)
COc1cccc(OCCn2c(-c3ccc(Cl)cc3)nc3ccccc3c2=O)c1	none (no result: Sfp PPTase inh, Coupling enz)
O=C1CCN(C(=O)Nc2cccc(Cl)c2)N1	G9a block 10µM, Tau FP inhib inconclusive, Tau fibril ThT inconclusive
COc1cc(NS(C)(=O)=O)ccc1Nc1c2ccccc2nc2ccccc12	G9a block 11.9µM, Tau fibril ThT 14.1µM, Tau fluor cs inconclusive (no result: Coupling enz)
C#CCOCCOCCOCCNc1nc(N2CCOCC2)nc(N2CCN(C(=O)[C@H](C)n3cc(CCCN=C(N)N)nn3)CC2)n1	G9a block inconclusive
COc1ccc(CCNC(=O)c2ccc3c(c2)CCN3S(=O)(=O)c2ccccc2)cc1	none (no result: Sfp PPTase inh, Coupling enz)
CCOC(=O)c1ccc(NC(=O)Nc2ccc3snnc3c2)cc1	Tau FP inhib 11.2µM (no result: Sfp PPTase inh, Coupling enz)
CCOc1ccc(-c2cc(NC(=O)Nc3cccc(C(C)=O)c3)c(C(=O)OC)s2)cc1	none (no result: Sfp PPTase inh, Coupling enz)
Cc1sc2nc(CN3CCOCC3)nc(N3CCOCC3)c2c1C	Sfp PPTase inh inconclusive, G9a block 3.55µM
CC1(COc2ccc(CC3SC(=O)NC3=O)cc2)CCCCC1 (stereo unspecified)	none
O=C1CN(C(=S)Nc2ccccc2Cl)CCN1	Sfp PPTase inh 44.7µM, G9a block 44.7µM
CCCCOCCCNS(=O)(=O)c1ccccc1	none
CC(C)CCNC(=O)C1CCC(CNc2c(N3CCCC3)c(=O)c2=O)CC1 (stereo unspecified)	G9a block inconclusive (no result: Tau fibril ThT)
Cc1cccc(CCn2c(=O)c3ccccc3n(CC(=O)Nc3ccccc3F)c2=O)c1	none (no result: Sfp PPTase inh, Coupling enz)
CCOc1ccc(C(c2c(NC(=O)c3ccccc3)sc(C)c2C)N2CCN(CCO)CC2)cc1 (stereo unspecified)	G9a block inconclusive
C=CCNCCOc1ccc(C)cc1[N+](=O)[O-]	none (no result: G9a block)
CC1Oc2ccccc2C=C1/C=C1/SC(N2CCOCC2)=NC1=O (stereo unspecified)	Sfp PPTase inh inconclusive, G9a block inconclusive, Coupling enz -44, Tau fibril ThT inconclusive
Cc1ccc2nc(-c3cccc(S(=O)(=O)N(C)C)c3)cn2c1	Coupling enz -32
COc1ccc(NC2CCCN(C(=O)CCc3scnc3C)C2)cc1 (stereo unspecified)	G9a block inconclusive (no result: Coupling enz, Tau FP inhib, Tau fibril ThT, Tau fluor cs)
CN(CC(=O)Nc1ccccc1Br)C(=O)c1cccn1C	none (no result: Sfp PPTase inh, Coupling enz, Tau FP inhib, Tau fibril ThT, Tau fluor cs)
CCOc1ccc(S(=O)(=O)Nc2nc3ccc(OC)cc3s2)cc1	G9a block inconclusive
C=CCOc1ccc(C2C(C(=O)c3ccco3)=C(O)C(=O)N2CCCN(CC)CC)cc1 (stereo unspecified)	G9a block inconclusive
CC(C)CSc1nc2c(c(=O)[nH]c(=O)n2C)n1CC(O)COc1cccc2ccccc12 (stereo unspecified)	Sfp PPTase inh 28µM, G9a block 4µM, Tau FP inhib inconclusive, Tau fibril ThT inconclusive
COc1ccc(NC2CCCN(C(=O)CSc3ccncc3)C2)cc1 (stereo unspecified)	Sfp PPTase inh inconclusive, G9a block 40µM (no result: Tau FP inhib, Tau fibril ThT, Tau fluor cs)
CSC1=C(C#N)C(=O)NC(c2ccc(Cl)cc2)S1 (stereo unspecified)	G9a block 32µM (no result: Tau FP inhib, Tau fibril ThT, Tau fluor cs)
Nc1nc(=S)c2ncn([C@H]3O[C@@H](CO)[C@@H](O)[C@@H]3O)c2[nH]1	Sfp PPTase inh 11µM, G9a block inconclusive (no result: Tau FP inhib, Tau fibril ThT, Tau fluor cs)
O=c1/c(=C\c2cccc(O)c2)sc2nc(-c3ccccc3)c(-c3ccccc3)n12	G9a block inconclusive, Tau FP inhib 25.1µM, Tau fibril ThT 11.2µM, Tau fluor cs inconclusive
COc1cc2nc(Nc3ccc(F)cc3)nc(N)c2cc1OC	Sfp PPTase inh inconclusive, G9a block 79.4µM, Tau FP inhib inconclusive, Tau fibril ThT inconclusive, Tau fluor cs inconclusive
CC(C)(C)C(=O)Nc1cc2c3c(c1)CCN3C(=O)CC2	none (no result: Tau FP inhib, Tau fibril ThT, Tau fluor cs)
CN1CCN(CCCNC(=O)c2ccc(Cn3c(=S)[nH]c4ccc(Br)cc4c3=O)cc2)CC1	G9a block 32µM, Tau fibril ThT inconclusive
CC1CN(CCOc2ccccc2C(C)C)CC(C)O1 (stereo unspecified)	Sfp PPTase inh inconclusive, G9a block 10µM (no result: Tau FP inhib, Tau fibril ThT, Tau fluor cs)
O=C(NCc1ccco1)c1ccc2c(c1)N(Cc1ccc(F)cc1)C(=O)c1ccccc1S2(=O)=O	Tau FP inhib inconclusive, Tau fluor cs inconclusive (no result: Sfp PPTase inh, Coupling enz)
Cc1cc(C)nc(N/N=C2/CCCC/C2=C\c2ccccc2)n1	none
COc1ccc(C2/C(=C(/O)c3ccc(S(=O)(=O)N4CCOCC4)cc3)C(=O)C(=O)N2CCN2CCOCC2)cc1 (stereo unspecified)	G9a block 50µM (no result: Tau FP inhib, Tau fibril ThT, Tau fluor cs)
CCOCCCNC(=O)c1c(N)n(-c2ccc3c(c2)OCO3)c2nc3ccccc3nc12	Coupling enz -35
CN1CCN(CCCNC(=O)c2ccc(/C=C3\Sc4ccccc4N(Cc4ccc(F)cc4)C3=O)cc2)CC1	Sfp PPTase inh 45µM, G9a block inconclusive, Tau FP inhib inconclusive, Tau fibril ThT inconclusive
COC(=O)N1[C@H]2CC[C@@]3(C)CC(=O)C[C@]1(C)C3c1ccccc12	none (no result: G9a block)
COc1ccc(OCC(=O)NNC(=O)C(=O)Nc2ccc(C)cc2)cc1	none
